We go through 56 compounds from publication PMC4336329 (PLoS ONE, 2015).

The whole screen tested about 310,000 compounds, of which about 14,000 (4.5%) showed an effect of 50% or more. Effects have a minus sign here. The list comes from a sample in which strong results are over-represented; it also holds similar structures and randomly drawn compounds.
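Also: peak tail current of the secondary pulse compared with the same well before compound.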

Sequence of human ether-à-go-go-related gene (hERG) potassium channel (Q12809 whole entry, looked up): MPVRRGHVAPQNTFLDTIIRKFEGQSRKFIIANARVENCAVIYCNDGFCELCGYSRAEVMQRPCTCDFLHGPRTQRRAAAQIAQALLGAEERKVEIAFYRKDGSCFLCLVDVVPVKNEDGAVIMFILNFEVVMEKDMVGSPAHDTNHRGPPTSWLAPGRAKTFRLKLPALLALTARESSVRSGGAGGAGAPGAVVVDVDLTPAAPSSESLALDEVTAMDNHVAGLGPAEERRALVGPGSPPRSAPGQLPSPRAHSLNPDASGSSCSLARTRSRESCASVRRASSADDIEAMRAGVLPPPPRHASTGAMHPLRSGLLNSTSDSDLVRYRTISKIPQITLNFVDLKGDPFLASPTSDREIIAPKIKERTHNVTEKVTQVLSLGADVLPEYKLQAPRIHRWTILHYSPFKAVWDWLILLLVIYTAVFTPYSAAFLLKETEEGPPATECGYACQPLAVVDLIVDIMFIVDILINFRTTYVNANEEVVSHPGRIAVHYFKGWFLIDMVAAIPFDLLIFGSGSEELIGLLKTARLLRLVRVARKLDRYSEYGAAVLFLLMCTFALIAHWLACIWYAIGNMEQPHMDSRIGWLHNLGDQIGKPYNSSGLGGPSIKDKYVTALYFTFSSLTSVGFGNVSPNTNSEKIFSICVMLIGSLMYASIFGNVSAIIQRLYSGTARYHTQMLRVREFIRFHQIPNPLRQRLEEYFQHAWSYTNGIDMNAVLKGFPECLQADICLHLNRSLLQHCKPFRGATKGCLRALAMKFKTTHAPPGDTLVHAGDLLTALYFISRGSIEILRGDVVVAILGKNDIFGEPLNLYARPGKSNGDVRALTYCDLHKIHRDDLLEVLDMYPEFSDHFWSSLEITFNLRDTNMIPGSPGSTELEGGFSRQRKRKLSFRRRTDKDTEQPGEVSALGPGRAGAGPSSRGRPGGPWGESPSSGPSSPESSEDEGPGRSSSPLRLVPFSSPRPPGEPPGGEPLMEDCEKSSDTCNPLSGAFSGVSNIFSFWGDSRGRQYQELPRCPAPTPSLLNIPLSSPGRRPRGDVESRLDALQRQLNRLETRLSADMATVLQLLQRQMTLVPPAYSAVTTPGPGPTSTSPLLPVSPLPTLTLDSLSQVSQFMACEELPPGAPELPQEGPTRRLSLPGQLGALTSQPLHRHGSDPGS

The assay addresses human ether-à-go-go-related gene (hERG) potassium channel (human, UniProt Q12809). As to the kind of experiment: primary screen, population patch clamp on CHO cells stably expressing hERG; higher = less effect of the substance.
In the case of `Cc1nn(C)c(C)c1CCC(=O)N1CCCC(N2CCN(c3ccc(F)cc3)CC2)C1` (centres unmarked), the “hERG current change (%, negative = inhibition) at 10uM” value was -12.5%.

For the compound `COc1ccc(Cl)cc1NC(=S)NCCc1ccc(S(N)(=O)=O)cc1`, the “hERG current change (%, negative = inhibition) at 10uM” value is 5.52%. In the case of `Cc1ccc(S(=O)(=O)N(CC(O)CN2CCCC2)c2ccccc2)cc1` (centres unmarked) it was -62.2%. `CCOc1ccc(Nc2nc(N)nc(CN3CCN(c4ccccc4F)CC3)n2)cc1`: the “hERG current change (%, negative = inhibition) at 10uM” value is reported as -80.8%. In the case of `Cc1nn(Cc2ccccc2)c(C)c1C(=O)OCC(=O)c1cc(C)n(C2CC2)c1C` it was -10.2%; in that of `NS(=O)(=O)c1ccc(N/N=C/c2ccc[nH]2)c([N+](=O)[O-])c1`, 0.228%; in that of `COC/C=C/C1=CC2=CC(=O)C(C)(OC(=O)c3cnc4ccccc4n3)C(=O)C2=CN1Cc1ccco1` (centres unmarked), 0.0609%. Regarding `CCOC(=O)C1CCCN(c2c(C(=O)c3ccccc3)cnc3ccc(OC)cc23)C1` (centres unmarked), the “hERG current change (%, negative = inhibition) at 10uM” value was -37.5%. Turning to `N=c1c2c(ncn1CCCO)Oc1cc(O)ccc1C2c1ccccc1` (centres unmarked), the “hERG current change (%, negative = inhibition) at 10uM” value is -33.7%. Turning to `Cc1ccc(C(=O)NCC(c2ccco2)N2CCc3ccccc3C2)cc1C` (centres unmarked), the “hERG current change (%, negative = inhibition) at 10uM” value is -5.02%. For `CSc1ccc(CNC(=O)C2Cc3cc(S(=O)(=O)N4CCCC4)ccc3N2C(C)=O)cc1` (centres unmarked), the “hERG current change (%, negative = inhibition) at 10uM” value is -38.2%. On to `Cc1c(C(=O)N(C)CCCCN2CCOCC2)oc2c(F)cccc12`, for which the “hERG current change (%, negative = inhibition) at 10uM” value is listed as 4.14%. As for `CC(=O)Nc1ccc(S(=O)(=O)Nc2c(NC3CCCCC3)c3ccccc3oc2=O)cc1`, the “hERG current change (%, negative = inhibition) at 10uM” value is recorded as 7.19%. On to `CCCn1c2ccc(F)cc2c2nnc(NN)nc21`, for which the “hERG current change (%, negative = inhibition) at 10uM” value was determined as -1.94%.

Take `N#Cc1ccc(Oc2ccc(/C=N/O)cn2)cc1`: the “hERG current change (%, negative = inhibition) at 10uM” value is on record as -73.7%. Take `Clc1ccc2c(c1)C(c1ccccc1Cl)=NCc1nnc(N3CCN(CCSc4ccccc4)CC3)n1-2.O.O=C(O)/C=C/C(=O)O`: the “hERG current change (%, negative = inhibition) at 10uM” value was -66.5%.

Turning to `O=C(c1ccc(Br)s1)N1CCN(c2ncccn2)CC1`, the “hERG current change (%, negative = inhibition) at 10uM” value was -20.3%. As for `CCN(CC)c1ccc(NC(=O)CCc2nnc3ccc(N4CCCCC4)nn23)c(C)c1`, the “hERG current change (%, negative = inhibition) at 10uM” value is recorded as -12.8%. In the case of `Cc1nc2c(C)cccn2c1/C(O)=C1\C(=O)C(=O)N(CCN(C)C)C1c1ccncc1` (centres unmarked), the “hERG current change (%, negative = inhibition) at 10uM” value was determined as 4.49%. With `N#Cc1nc(-c2ccco2)oc1N1CCCC1`, the “hERG current change (%, negative = inhibition) at 10uM” value is -11.1%. In the case of `O=C(N/C(=C/c1cccs1)C(=O)N1CCCCCC1)c1ccccc1` it was -21%. Turning to `COc1ccccc1NC(=S)N(CCN1CCCCCC1)Cc1cccs1`, the “hERG current change (%, negative = inhibition) at 10uM” value is recorded as -55.3%.

As for `Cc1ccccc1NC(=S)N(CCN1CCOCC1)Cc1ccccc1F`, the “hERG current change (%, negative = inhibition) at 10uM” value is given as 30.1%. In the case of `Cc1ccc(NS(=O)(=O)c2ccc(C(=O)NNC(=O)c3ccccc3O)cc2)cc1` it was 0.906%; in that of `CCCCC(CC)C(=O)Nc1ccccc1C#N` (centres unmarked), -4.83%; in that of `O=C(Nc1cc([N+](=O)[O-])ccc1Cl)C1CC1`, 14.1%. Turning to `CN(Cc1ccccn1)C(=O)CC1C(=O)NCCN1Cc1ccc(F)cc1Cl` (centres unmarked), the “hERG current change (%, negative = inhibition) at 10uM” value is recorded as 16.4%. The figure for `COc1cc(OC)c(OC)cc1CN1CCN(c2ccc(F)cc2)CC1` is -68.5%; for `CCOC(=O)c1c(CSc2ccccc2)n(C)c2cc(Br)c(OCC(O)CNC(CO)(CO)CO)cc12` (centres unmarked) it is 2.71%; for `O=C(c1ccc(-n2cncn2)c([N+](=O)[O-])c1)N1CCN(S(=O)(=O)c2ccccc2Br)CC1` it is -70.3%. Regarding `CCCCn1nc(NC(=O)CC)c2cc3cc(OC)ccc3nc21`, the “hERG current change (%, negative = inhibition) at 10uM” value stood at -11.2%.

With `O=C(CCC1CCCN(Cc2ccc3c(c2)OCCO3)C1)NCc1ccc(F)c(F)c1` (centres unmarked), the “hERG current change (%, negative = inhibition) at 10uM” value is on record as -61.5%. For `O=C(c1cccnc1)N1CCN(c2c(Cl)cccc2[N+](=O)[O-])CC1`, the “hERG current change (%, negative = inhibition) at 10uM” value came to -46%. Take `O=C(COC(=O)CN1C(=O)C2CC=CCC2C1=O)Nc1cc(C(F)(F)F)ccc1N1CCOCC1` (centres unmarked): the “hERG current change (%, negative = inhibition) at 10uM” value is -26.8%. In the case of `COc1cc(NS(=O)(=O)c2ccc(NC(=O)c3ccc(C)o3)cc2)nc(OC)n1`, the “hERG current change (%, negative = inhibition) at 10uM” value is -9.23%. On to `Cc1cc(C)n2nc(CC(=O)NC3CCCCCCC3)nc2n1`, for which the “hERG current change (%, negative = inhibition) at 10uM” value is given as -70.9%. On to `COCc1cc(=O)n2[nH]c(-c3cccc(Br)c3)cc2n1`, for which the “hERG current change (%, negative = inhibition) at 10uM” value is recorded as -24.2%.

In the case of `CC(=O)N1CCC(N2CCN(c3ccccc3F)CC2)CC1`, the “hERG current change (%, negative = inhibition) at 10uM” value is 0.444%. Regarding `CN(C)CCCNC(=O)c1cc(C(=O)c2c(Cl)cccc2Cl)c[nH]1`, the “hERG current change (%, negative = inhibition) at 10uM” value is recorded as -9.62%. The figure for `O=C(NCCCN1CCCC1=O)c1cc(NS(=O)(=O)c2ccc(F)cc2)cc(NS(=O)(=O)c2ccc(F)cc2)c1` is -4.88%. As to `CCOc1cc(N2CCOCC2)c(OCC)cc1NC(=O)CN1CCC(Cc2ccccc2)CC1`, the “hERG current change (%, negative = inhibition) at 10uM” value worked out at -3.67%. In the case of `Cc1cc(NCCCn2ccnc2)n2nc(-c3ccc(F)cc3)cc2n1`, the “hERG current change (%, negative = inhibition) at 10uM” value is on record as -14%. Turning to `CCOc1ccc(CN(C)C(=O)CCNC(=O)c2ccco2)cc1`, the “hERG current change (%, negative = inhibition) at 10uM” value is recorded as 1.35%. Turning to `CCOC(=O)c1c(NC(=O)CSc2nnc(CNc3ccc(OC)cc3)n2C)sc(C)c1C`, the “hERG current change (%, negative = inhibition) at 10uM” value was determined as -21.7%. Take `Cn1c(=O)n(C)c2cc(NC(=O)CSc3ccccc3)ccc21`: the “hERG current change (%, negative = inhibition) at 10uM” value turned out to be 4.01%. For `O=C(c1ccco1)N1CCN(C(=O)c2oc(=O)c3ccccc3c2-c2ccccc2)CC1`, the “hERG current change (%, negative = inhibition) at 10uM” value is on record as -50.7%. `CC1CN(C(=O)CSc2nc(-c3ccccc3)cs2)CC(C)O1` (centres unmarked): the “hERG current change (%, negative = inhibition) at 10uM” value is reported as 3.57%. On to `CCCCN(C)CCNC(=O)CN1C(=O)CSc2ccc(S(=O)(=O)N3CCCCC3)cc21`, for which the “hERG current change (%, negative = inhibition) at 10uM” value is on record as -50.6%. In the case of `Cc1cccc2c1-c1sc(C(=O)Nc3ccccc3N3CCN(C)CC3)cc1CO2` it was -13.4%; in that of `c1ccc(Cn2c(NCc3ccccn3)nc3ccccc32)cc1`, -39%. Take `Cc1ccccc1N/N=C/c1sc(=O)n(Cc2cccc(C(=O)O)c2)c1Cl`: the “hERG current change (%, negative = inhibition) at 10uM” value is 38.9%. As to `COc1ccc(C2c3ccc(O)cc3Oc3ncn(CCCO)c(=N)c32)cc1OC` (centres unmarked), the “hERG current change (%, negative = inhibition) at 10uM” value is reported as -6.28%.

Take `CCN(CC(=O)NCc1ccc(Cl)cc1)C(=O)CSc1ccccc1F`: the “hERG current change (%, negative = inhibition) at 10uM” value is listed as -19.3%. As for `COc1ccc2nc(N3CCCC(C(=O)NCCCN4CCN(C)CC4)C3)sc2c1` (centres unmarked), the “hERG current change (%, negative = inhibition) at 10uM” value is recorded as 1.67%. In the case of `CC(C)Cn1c(N)c(C(=O)COC(=O)CCc2nc3ccccc3s2)c(=O)n(C)c1=O` it was -69.3%; in that of `O=C(Nc1ccc(Cl)c(Cl)c1)N1CCC(N2CCCCC2)CC1`, -63.5%.
